# Laboratory results taken from paper PMC4336329 (PLoS ONE, 2015).
# The whole screen tested about 310,000 compounds, of which about 14,000 (4.5%) showed an effect of 50% or more. Effects have a minus sign here. The full list was thinned out, with strong results kept by preference.
# Molecular target: human ether-à-go-go-related gene (hERG) potassium channel (human, UniProt Q12809)
# Test: primary screen, population patch clamp on CHO cells stably expressing hERG; higher = less effect of the substance
# 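Also: peak tail current of the secondary pulse compared with the same well before compound.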
# Chain of human ether-à-go-go-related gene (hERG) potassium channel (Q12809 whole entry, looked up): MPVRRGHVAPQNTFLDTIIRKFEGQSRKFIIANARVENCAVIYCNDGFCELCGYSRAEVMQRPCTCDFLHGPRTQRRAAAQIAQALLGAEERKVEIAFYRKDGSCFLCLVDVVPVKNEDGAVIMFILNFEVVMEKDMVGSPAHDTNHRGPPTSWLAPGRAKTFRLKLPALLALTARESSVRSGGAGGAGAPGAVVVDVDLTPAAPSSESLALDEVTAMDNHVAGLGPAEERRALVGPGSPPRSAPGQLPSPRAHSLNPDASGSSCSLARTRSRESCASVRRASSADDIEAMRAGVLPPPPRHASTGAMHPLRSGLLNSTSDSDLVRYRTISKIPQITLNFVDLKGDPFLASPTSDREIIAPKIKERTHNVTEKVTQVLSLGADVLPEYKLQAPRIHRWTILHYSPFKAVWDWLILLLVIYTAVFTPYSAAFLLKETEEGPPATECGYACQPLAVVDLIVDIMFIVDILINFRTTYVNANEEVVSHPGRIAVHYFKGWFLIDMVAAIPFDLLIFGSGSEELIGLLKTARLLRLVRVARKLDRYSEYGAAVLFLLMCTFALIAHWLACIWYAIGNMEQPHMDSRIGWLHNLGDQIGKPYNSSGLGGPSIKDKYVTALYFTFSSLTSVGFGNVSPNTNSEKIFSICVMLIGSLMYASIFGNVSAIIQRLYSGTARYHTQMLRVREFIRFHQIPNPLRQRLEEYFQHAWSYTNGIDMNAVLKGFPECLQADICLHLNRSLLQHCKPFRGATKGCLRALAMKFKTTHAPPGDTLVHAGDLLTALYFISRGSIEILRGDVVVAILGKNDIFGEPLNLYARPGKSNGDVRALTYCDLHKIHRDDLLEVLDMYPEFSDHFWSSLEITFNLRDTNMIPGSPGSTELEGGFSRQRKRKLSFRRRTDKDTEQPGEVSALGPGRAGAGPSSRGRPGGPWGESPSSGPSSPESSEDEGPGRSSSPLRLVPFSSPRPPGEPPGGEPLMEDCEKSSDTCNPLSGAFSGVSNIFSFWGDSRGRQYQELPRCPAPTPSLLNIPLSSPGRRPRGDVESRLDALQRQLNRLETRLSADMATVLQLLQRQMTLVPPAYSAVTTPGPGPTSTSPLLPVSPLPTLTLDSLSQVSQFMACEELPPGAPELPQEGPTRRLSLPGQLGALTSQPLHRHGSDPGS
row,SMILES,"hERG current change (%, negative = inhibition) at 10uM [%]"
1,Clc1ccc(CNCCc2ccc3c(c2)OCO3)cc1.O=C(O)C(=O)O,-56.1
2,Cc1ccc(/C=C/C(=O)OCC(=O)NCCN2C(=O)CSC2=O)cc1,-17.9
3,CN(Cc1ccc(C#CCCO)cc1)CC1CCCN(CCc2ccc(Cl)cc2)C1 (centres unmarked),-70.9
4,COc1ccc(-c2csc(N(CCCN(C)C)C(=O)c3ccc(F)cc3)n2)cc1.Cl,-58.1
5,COc1ccccc1C(=O)NCC(=O)NNC(=O)C1COc2ccccc2O1 (centres unmarked),2.49
6,CCN(CC)CCn1c(SCC(=O)NCCC2=CCCCC2)nc2c(sc3ccccc32)c1=O,35.5
7,CN(C)c1ccc(C=NCCC2(c3ccccc3)CCOC(C)(C)C2)cc1 (centres unmarked),15.3
8,CCOc1ccc(NC(=O)C(=O)NCCN2CCN(S(=O)(=O)c3ccc(C)cc3)CC2)cc1,8.62
9,O=C(CSCc1ccc(F)cc1)NCc1ccc(F)cc1,-24.7
10,Cc1cccn(Cc2c(Cl)cccc2Cl)c1=O,-9.53
11,Br.O=S(=O)(c1ccc(-c2csc(Nc3ccc(Br)cc3)n2)cc1)N1CCCC1,10.2
12,CC(C)C12CCC(C(=O)O)C(C1)C(=O)O2 (centres unmarked),13.9
13,CS(=O)(=O)N(CC(=O)Nc1ccccc1-c1ccccc1)c1ccccc1,-0.135
14,CSc1ccc(C(=O)C2CCCN(C(=O)CCCn3cncn3)C2)cc1 (centres unmarked),-40.5
15,N#Cc1ccc(CSc2nnc(NC(=O)c3ccc(=O)[nH]c3)s2)cc1,3.51
16,CN1Cc2c(N3CCOCC3)nc3sc(C#N)c(N)c3c2CC1(C)C,-8.57
17,COc1cc(CN2CCCC(CO)(Cc3ccccc3F)C2)ccc1O (centres unmarked),-22.5
18,CCCc1nc2c(C)ccc(C)c2c(N)c1CC,-62.5
19,COCC(=O)NC1CC(C)(C)Cc2c1cnn2-c1ccc(F)cc1 (centres unmarked),-64.9
20,O=C(CCN1C(=O)C2C3C=CC(C3)C2C1=O)N1CCN(c2ccccc2F)CC1 (centres unmarked),-4.87
21,Cc1ccc(S(=O)(=O)N2CCN(c3ncnc4c3cnn4-c3ccccc3)CC2)cc1,14.3

row,SMILES,"hERG current change (%, negative = inhibition) at 10uM [%]"
1,COc1ccc(CNC(=O)CN(CCC(C)C)S(=O)(=O)c2ccc3c(c2)OCCO3)cc1,-7.73
2,CCN(CC1CCCO1)C(=O)c1cc(COc2ccc(F)cc2F)on1 (centres unmarked),-14.8
3,O=[N+]([O-])c1ccc(S(=O)(=O)Nc2ccc(-c3ccc(N4CCOCC4)nn3)cc2)cc1,-7.79
4,O=C1NC(=NCc2ccccc2)S/C1=C\c1ccccc1,23.8
5,Cc1ccc(Nc2nc(N)nc(CN3CCN(c4ccccc4F)CC3)n2)cc1,-67.4
6,CCOC(=O)c1ccc(NC(=O)c2ccc(OC(C)C)c(OC)c2)cc1,-3.47
7,CCOc1ccc(NC(=O)Nc2cc(C(=O)O)ccc2N2CC3CC(C2)c2cccc(=O)n2C3)cc1 (centres unmarked),12.4
8,CN1CCN(CCOc2cccc(Cl)c2)CC1.Cl,1.19
9,O=C(c1ccc2c3c(cccc13)CC2)C1CCCN(Cc2ccncc2)C1 (centres unmarked),-51.5
10,Cl.NS(=O)(=O)c1ccc(CCNCC#Cc2ccccc2)cc1,-21.6
11,CCN(CC)Cc1c(O)ccc2c([N+](=O)[O-])c(C)n(-c3ccc(OC)cc3)c12,-24.9
12,COc1ccc(CCNC(=O)/C(=C/c2cccnc2)NC(=O)c2ccccc2)cc1,-47.2
13,CCn1c(C)nc2cc(S(N)(=O)=O)ccc21,21.9
14,CCN1CCN(C(c2cccs2)C(C)NC(=O)NC2CCCCC2)CC1 (centres unmarked),-45.5
15,CCC(=O)NCCc1nc2cc(NC(=O)c3ccc(F)cc3)ccc2n1C,1.29
16,CCOC(=O)C1(Cc2ccccc2C(F)(F)F)CCN(C2CCN(C(C)C)CC2)CC1,-36.6
17,N#Cc1c(SCC(=O)N2CCCCC2)nsc1SCC(=O)N1CCCCC1,16.5
18,CC(C)CCNC(=O)COc1ccc(C(=O)c2ccccc2)cc1,-23.8
19,CC(=O)Nc1ccc(S(=O)(=O)N2CCN(c3nc4ccccc4n3CC(C)C)CC2)cc1,-30.9
20,O=C(O)CCCC(=O)N(Cc1ccccc1)Cc1ccccc1,30.4
21,Cl.Clc1ccc(OCCOCCN2CCc3ccccc3C2)c(Cl)c1,-69.8

row,SMILES,"hERG current change (%, negative = inhibition) at 10uM [%]"
1,CCOc1ccc(Cn2nnc(C(=O)NCc3ccccc3)c2N)cc1,11.6
2,COc1cc(C)c(NC(=O)COc2cccc3c2OC(C)(C)C3)cc1OC,-7.8
3,N#C/C(=C\c1cccc([N+](=O)[O-])c1)C(=O)Nc1cccnc1,21.3
4,Nc1nc(NCCCN2CCOCC2)nc(Nc2ccccc2)c1[N+](=O)[O-],-36.5
5,COc1ccc(OCCn2ccnc2)cc1,12.4
6,CCCc1nc(N2CCCC2)c(C#N)c2c1CCCC2,4.06
7,Cc1ccc(S(=O)(=O)N(C)C)cc1NC(=O)C(C)OC(=O)c1ccc2ccccc2n1 (centres unmarked),-26.8
8,O=C(COC(=O)c1ccccc1F)NNC(=O)c1ccccc1,8.17
9,O=C(CCc1ccc(S(=O)(=O)NCCc2ccccc2)cc1)N1CCN(Cc2ccc3c(c2)OCO3)CC1,-48.5
10,CCOC(=O)CC1CCCCN1Cc1cn[nH]c1-c1ccc(F)cc1F (centres unmarked),-64.8
11,O=c1[nH]ncn2cccc12,24.1
12,CCOc1cc(C2Nc3ccccc3C(=O)N2c2ccccc2)ccc1O (centres unmarked),4.38
13,O=C(/C=C/c1ccccc1Cl)Nc1ccncc1,-3.65
14,COc1cccc(CN2CCN(C(=O)COc3ccc4ccccc4c3)CC2)c1,-38.7
15,Cc1cc(NC(=S)NC(=O)c2ccco2)c2ccccc2n1,-1.51
16,Cc1c(NS(=O)(=O)c2cccc(C(=O)Nc3ccccc3)c2)c(=O)n(-c2ccccc2)n1C,-11
17,Cc1cc(C)cc(N=C2NC(=O)/C(=C/c3cccs3)S2)c1,14.7
18,Cn1c(C(=O)N2CCN(C(=O)c3ccco3)CC2)cc2c(=O)n3ccccc3nc21,-14.5
19,O=C(NNS(=O)(=O)c1ccc(CCCl)cc1)C(O)(c1ccccc1)c1ccccc1,-55.9
20,C#Cc1ccc(CN2CCCC(C(=O)Nc3ccccc3Oc3cccnc3)C2)cc1 (centres unmarked),-58.5
21,COC(=O)c1c(NC(C)=O)sc2c1CCN(Cc1ccccc1)C2.Cl,-9.29

row,SMILES,"hERG current change (%, negative = inhibition) at 10uM [%]"
1,CCc1nn(C(C)C(=O)Nc2cccc(C)c2C)c(=O)c2cc3occc3n12 (centres unmarked),-0.753
2,CCCN1CCN(CCCNC(=O)C2CCCN(c3nc4ccc(OCC)cc4s3)C2)CC1 (centres unmarked),-56.7
3,O=C(CC(c1ccccc1)c1ccccc1)NCCOCc1ccccc1,-12.6
4,CCOCCCN(C)C1CCN(C(=O)c2oc3ccccc3c2NC(=O)Cc2ccc(F)cc2)CC1,-77.8
5,COc1ccc(NC(=O)CC2C(=O)N(c3cccc(OC)c3)C(=O)N2C2CCCCC2)cc1 (centres unmarked),13.4
6,CC1=C(c2ccccc2)[N+](=O)C2(CCCC2)N1[O-],10.3
7,CC(CCc1ccco1)NC(=O)c1cc2c(-c3ccccc3F)nn(C)c2s1 (centres unmarked),-5.86
8,Cc1cc(OCC(=O)N2CCN(c3ccc(F)cc3)CC2)c2c(C)cc(=O)oc2c1,10.7
9,CSCCC(NC(=O)c1ccccc1Cl)C(=O)NNC(=O)c1csc(N2CCOCC2)n1 (centres unmarked),-29.9
10,CCCN1CCN(C(=O)Nc2ccc(OCC)cc2)CC1,-1.93
11,CC(CN1C(C)CCCC1C)OC(=O)c1ccccc1Cl (centres unmarked),-26.8
12,COc1ccc(OC)c(N(CC(=O)NC2CC3CCC2C3)S(=O)(=O)c2ccccc2)c1 (centres unmarked),-59.7
13,CC(=O)CSc1nsc(SCC(C)=O)c1C#N,17.2
14,Cc1ccc(-c2csc(NC(=O)C3CC(=O)N(Cc4ccco4)C3)n2)cc1 (centres unmarked),-25.5
15,COc1ccc(C(c2sc3nc(C)nn3c2O)N2CCC3(CC2)OCCO3)cc1 (centres unmarked),-2.74
16,CCN(CC)C(=O)CSc1nc2ccccc2c(=O)[nH]1,12.5
17,Cc1cc(=O)n2nc(N3CCC(C(=O)NCc4ccco4)CC3)sc2n1,17.9
18,COc1ccc(NC(=O)CSc2nnc(-c3ccccc3)n2Cc2ccco2)c(OC)c1,-26.4
19,O=C(Nc1ccc(C2=NCCN2)cc1)c1ccc(C(=O)Nc2ccc(C3=NCCN3)cc2)c([N+](=O)[O-])c1,20.1
20,O=C(NCc1ccccc1)C12CN(Cc3ccccc3)CC1C(c1ccc([N+](=O)[O-])cc1)=NO2 (centres unmarked),-67.1
